Test results reported in PubChem BioAssay (NCATS).
Results filed as inconclusive are left out. Calls of active or inactive are those of the source. Unless noted, calls follow the shape of the dose curve; as a rule, active = well fitted curve in the direction sought with a large enough effect; inconclusive = small, poorly fitted or top-dose-only effect, or another doubt; inactive = no such curve, though single readings can be large; an effect the other way counts as inactive or inconclusive.

Assays:
[1] = target: Beta-2 adrenergic receptor (Homo sapiens) (UniProt P07550); assay: qHTS validation assay of beta-arrestin-biased ligands of beta2-adrenergic receptor (AID 485366); also: 0% is about no effect
Method in brief: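 Values derive from curve-fitted %Activity of a luminescent beta-arrestin recruitment reporter; compounds tested up to 46 microM on Tango cells for 18 hr at 37 degrees C, 5% CO2.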

[2] = target: ATP-dependent 6-phosphofructokinase (Trypanosoma brucei brucei) (UniProt O15648); assay: qHTS Validation Assay to Find Inhibitors of T. brucei phosphofructokinase (AID 485368)
Method in brief: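 Enzyme reaction in triethanolamine buffer pH 8.0 with 5 mM MgCl2, 0.01% Tween20 and 0.1% BSA; PFK 1.25 nM, F6P 0.5 mM, ATP 0.1 mM, 45 min RT. ADP quantified by ADP-Glo.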

[3] = Quantitative high throughput screen for delayed death inhibitors of the malarial parasite plastid, 96 hour incubation (AID 488745); also: nearly all actives have a fitted effect of over 70% in size; also: potency is read from the fitted curve at half-maximal effect
Method in brief: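 P. falciparum carrying an integrated firefly luciferase reporter, grown in erythrocytes (2% hematocrit, 0.1% parasitemia final) in RPMI 1640/0.5% Albumax, was exposed to compound for 96 h (two generations) at 37 C, 5% CO2. Luminescence decrease indicated growth inhibition.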

[4] = Quantitative high throughput screen for delayed death inhibitors of the malarial parasite plastid, 48 hour incubation (AID 488752); also: % is scaled to controls: 0 for no effect and ±100 for the full control effect; nearly all actives have a fitted effect of over 65% in size
Method in brief: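 Erythrocytes infected with P. falciparum carrying an integrated firefly luciferase reporter (2% hematocrit, 0.1% parasitemia final) were exposed to compounds in RPMI 1640/0.5% Albumax for 48 h at 37 C, 5% CO2. Growth inhibition was scored as reduced luminescence.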

[5] = target: Thioredoxin reductase 1, cytoplasmic (Rattus norvegicus) (UniProt O89049); assay: qHTS Assay for Substrates of Mammalian Selenoprotein Thioredoxin Reductase 1 (TrxR1) (AID 488772);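 also: NADPH fluorescence in the first read after selenite addition and not the 8 min delta; series mostly up to about 57 µM; 0% is about no effect; a drop in NADPH fluorescence below the no-compound background marks a TrxR1 substrate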
Sequence of Thioredoxin reductase 1, cytoplasmic (Rattus norvegicus) (O89049 whole entry, looked up): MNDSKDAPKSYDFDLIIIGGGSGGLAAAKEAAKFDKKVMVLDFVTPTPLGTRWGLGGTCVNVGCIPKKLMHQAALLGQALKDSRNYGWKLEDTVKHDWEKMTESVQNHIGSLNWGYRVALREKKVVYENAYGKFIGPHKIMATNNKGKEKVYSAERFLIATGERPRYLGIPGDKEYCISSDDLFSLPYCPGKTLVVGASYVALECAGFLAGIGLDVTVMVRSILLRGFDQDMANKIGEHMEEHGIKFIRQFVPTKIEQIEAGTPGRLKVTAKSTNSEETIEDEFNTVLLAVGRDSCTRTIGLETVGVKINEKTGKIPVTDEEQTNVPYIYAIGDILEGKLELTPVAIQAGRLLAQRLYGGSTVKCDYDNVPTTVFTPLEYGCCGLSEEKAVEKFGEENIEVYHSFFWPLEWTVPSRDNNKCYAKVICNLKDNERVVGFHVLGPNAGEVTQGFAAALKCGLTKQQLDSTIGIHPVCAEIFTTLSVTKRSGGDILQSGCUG
Method in brief: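 Quantitative HTS in Tris-HCl buffer at pH 7.5 with EDTA and Tween-20, using rat TrxR1, 400 uM NADPH and 400 uM selenite (final). A fall in initial NADPH fluorescence relative to background marked substrate behaviour.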

[6] = target: Flap endonuclease 1 (Homo sapiens) (UniProt P39748); assay: qHTS Validation Assay for the Inhibitors of Human Flap endonuclease 1 (FEN1) (AID 488816); also: % is scaled to controls: 0 for no effect and ±100 for the full control effect
Sequence of Flap endonuclease 1 (Homo sapiens) (P39748 whole entry, looked up): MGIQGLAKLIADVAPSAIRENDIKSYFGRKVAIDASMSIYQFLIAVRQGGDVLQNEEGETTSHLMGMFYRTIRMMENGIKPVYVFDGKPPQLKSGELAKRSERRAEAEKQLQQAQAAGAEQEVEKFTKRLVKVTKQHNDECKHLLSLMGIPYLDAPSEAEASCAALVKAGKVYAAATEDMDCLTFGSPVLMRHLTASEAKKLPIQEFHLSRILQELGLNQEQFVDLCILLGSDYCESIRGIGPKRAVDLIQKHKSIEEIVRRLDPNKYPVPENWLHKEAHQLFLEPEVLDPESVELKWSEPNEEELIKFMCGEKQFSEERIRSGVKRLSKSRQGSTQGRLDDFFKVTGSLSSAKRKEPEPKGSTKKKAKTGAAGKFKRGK
Method in brief: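 FEN1, dispensed as a 10 nM reagent, was preincubated with pin-transferred compounds for 15 min at room temperature before substrate was added (50 nM final). Plates were read at 0 and 15 min, and a four-parameter Hill equation was fitted to the concentration-response data.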

[7] = target: Chromobox protein homolog 1 (Homo sapiens) (UniProt P83916); assay: qHTS Validation Assay for Inhibitors of HP1-beta Chromodomain Interactions with Methylated Histone Tails (AID 488953); also: nearly all actives have a fitted effect of over 50% in size; also: potency is read from the fitted curve at half-maximal effect
Sequence of Chromobox protein homolog 1 (Homo sapiens) (P83916 whole entry, looked up): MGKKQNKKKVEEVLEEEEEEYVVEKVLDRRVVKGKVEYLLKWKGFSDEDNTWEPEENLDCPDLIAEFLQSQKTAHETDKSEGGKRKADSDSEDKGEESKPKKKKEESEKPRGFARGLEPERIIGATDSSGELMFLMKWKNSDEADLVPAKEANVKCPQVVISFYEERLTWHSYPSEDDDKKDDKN
Method in brief: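 HP1-beta (50 nM) was preincubated 30 min at room temperature with biotinylated H3(1-18)K9me3 peptide (50 nM) in PBS pH 7.4, 0.01% Tween-20, then with compounds 30 min. AlphaScreen signal was read after streptavidin donor/nickel chelate acceptor beads (10 ug/mL final).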

[8] = target: Methanococcus maripaludis chaperonin (MmCpn) (UniProt Q6LX38); assay: High-Throughput Screening for Modulators of Cytosolic Chaperonin Activity: MmCpn Primary Screen (AID 488978);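 also: 50 nM MmCpn enzyme hydrolysing 30 µM ATP at 37 °C; 0% is about no effect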
Method in brief: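 Measures ATPase turnover of the M. maripaludis chaperonin (50 nM final) against 30 uM ATP over 10 min at 37C, with compound added 5 min beforehand at room temperature. ADP is quantified by HTRF immunodetection.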

[9] = target: Transient receptor potential cation channel subfamily V member 1 (Homo sapiens) (UniProt Q8NER1); assay: HTS Assay for Compounds that Act as Enhancers of the Vanilloid Receptor 1 (AID 488979); also: 0% is about no effect
Sequence of Transient receptor potential cation channel subfamily V member 1 (Homo sapiens) (Q8NER1 whole entry, looked up): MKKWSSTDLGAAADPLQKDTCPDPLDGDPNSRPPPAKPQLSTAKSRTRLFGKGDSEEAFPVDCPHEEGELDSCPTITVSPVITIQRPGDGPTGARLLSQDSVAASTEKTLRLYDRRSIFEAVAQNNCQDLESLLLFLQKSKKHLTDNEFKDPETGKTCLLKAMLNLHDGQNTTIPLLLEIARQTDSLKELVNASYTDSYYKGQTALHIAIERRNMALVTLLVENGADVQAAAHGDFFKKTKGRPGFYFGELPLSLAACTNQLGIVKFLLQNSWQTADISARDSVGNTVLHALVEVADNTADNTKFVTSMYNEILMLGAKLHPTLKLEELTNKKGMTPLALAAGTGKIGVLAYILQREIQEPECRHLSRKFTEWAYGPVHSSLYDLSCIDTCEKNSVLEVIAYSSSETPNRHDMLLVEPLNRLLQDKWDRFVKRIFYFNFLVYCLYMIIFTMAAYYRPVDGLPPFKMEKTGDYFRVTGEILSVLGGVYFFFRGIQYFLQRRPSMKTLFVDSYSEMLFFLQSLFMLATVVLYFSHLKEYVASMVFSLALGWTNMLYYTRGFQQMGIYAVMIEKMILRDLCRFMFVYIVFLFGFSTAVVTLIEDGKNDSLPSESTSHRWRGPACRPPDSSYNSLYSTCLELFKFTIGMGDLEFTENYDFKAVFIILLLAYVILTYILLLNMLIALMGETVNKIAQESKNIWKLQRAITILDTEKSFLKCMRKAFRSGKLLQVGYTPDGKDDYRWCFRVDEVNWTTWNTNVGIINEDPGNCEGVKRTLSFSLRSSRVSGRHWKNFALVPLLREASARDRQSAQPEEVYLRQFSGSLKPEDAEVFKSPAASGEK
Method in brief: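 TRPV1-expressing cells loaded with Fluo-8 calcium dye; compounds added and calcium influx read kinetically for 3 min (agonist phase), then capsaicin at EC20 added and read 2 min more for enhancement. Fluorescence ex 480/em 520 nm.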

[10] = target: Thyrotropin receptor (Homo sapiens) (UniProt P16473); assay: qHTS Assay for Antagonists of the Thyroid Stimulating Hormone Receptor (AID 488980); also: series mostly up to about 58 µM; 0% is about no effect
Method in brief: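 Cells expressing human TSHR (HEK293) are dispensed in HBSS/HEPES containing 70 uM RO 20-1724, compound is added, then TSH at EC80 (4 nM final). Antibody in lysis buffer follows, 30 minutes at room temperature before HTRF detection.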

[11] = target: D(1A) dopamine receptor (Homo sapiens) (UniProt P21728); assay: HTS Assay for Allosteric Agonists of the Human D1 Dopamine Receptor: Primary Screen for Potentiators (AID 488982); also: 0% is about no effect
Method in brief: (§1)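 Tetracycline-induced HEK293 T-REx cells force-coupled to calcium signalling were incubated overnight at 30 C and dye-loaded at room temperature. Calcium flux over 180 s after compound addition flagged agonists; a further 180 s read after EC20 dopamine flagged potentiators.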

[12] = target: D(1A) dopamine receptor (Homo sapiens) (UniProt P21728); assay: HTS Assay for Allosteric Agonists of the Human D1 Dopamine Receptor: Primary Screen for Antagonists (AID 488983);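 also: calcium flux response to an EC80 dopamine challenge measured with no-wash dye; nearly all actives have a fitted effect of over 65% in size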; also: potency is read from the fitted curve at half-maximal effect
Method in brief: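 Tetracycline-induced HEK293 T-REx cells expressing force-coupled D1 were plated overnight at 30 C, dye-loaded for calcium, and read kinetically. Compounds were pinned in, then an EC80 dopamine challenge followed after 180 s to reveal antagonism.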

[13] = Validation screen for small molecules that induce genotoxicity in human embryonic kidney (HEK293T) cells expressing luciferase-tagged ELG1 (AID 493106); also: 0% is about no effect
Method in brief: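 HEK293T cells expressing luciferase-tagged ELG1 were exposed to compound or DMSO vehicle for 16 hr at 37 °C, 5% CO2. Genotoxic stress raises ELG1 levels, so increased luciferase signal after ONE-Glo addition and 30 min at room temperature marks hits.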

[14] = target: ATPase family AAA domain-containing protein 5 (Homo sapiens) (UniProt Q96QE3); assay: Validation screen for small molecules that inhibit ELG1-dependent DNA repair in human embryonic kidney (HEK293T) cells expressing luciferase-tagged ELG1 (AID 493107);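 also: cells co-treated with the DNA-damaging agent 5-fluorouridine alongside compound; series mostly up to about 46 µM; % is scaled to controls: 0 for no effect and ±100 for the full control effect; inhibitors lower the ELG1-luciferase luminescence signal; nearly all actives have a fitted effect of over 70% in size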
Sequence of ATPase family AAA domain-containing protein 5 (Homo sapiens) (Q96QE3 whole entry, looked up, the tested form may be a part): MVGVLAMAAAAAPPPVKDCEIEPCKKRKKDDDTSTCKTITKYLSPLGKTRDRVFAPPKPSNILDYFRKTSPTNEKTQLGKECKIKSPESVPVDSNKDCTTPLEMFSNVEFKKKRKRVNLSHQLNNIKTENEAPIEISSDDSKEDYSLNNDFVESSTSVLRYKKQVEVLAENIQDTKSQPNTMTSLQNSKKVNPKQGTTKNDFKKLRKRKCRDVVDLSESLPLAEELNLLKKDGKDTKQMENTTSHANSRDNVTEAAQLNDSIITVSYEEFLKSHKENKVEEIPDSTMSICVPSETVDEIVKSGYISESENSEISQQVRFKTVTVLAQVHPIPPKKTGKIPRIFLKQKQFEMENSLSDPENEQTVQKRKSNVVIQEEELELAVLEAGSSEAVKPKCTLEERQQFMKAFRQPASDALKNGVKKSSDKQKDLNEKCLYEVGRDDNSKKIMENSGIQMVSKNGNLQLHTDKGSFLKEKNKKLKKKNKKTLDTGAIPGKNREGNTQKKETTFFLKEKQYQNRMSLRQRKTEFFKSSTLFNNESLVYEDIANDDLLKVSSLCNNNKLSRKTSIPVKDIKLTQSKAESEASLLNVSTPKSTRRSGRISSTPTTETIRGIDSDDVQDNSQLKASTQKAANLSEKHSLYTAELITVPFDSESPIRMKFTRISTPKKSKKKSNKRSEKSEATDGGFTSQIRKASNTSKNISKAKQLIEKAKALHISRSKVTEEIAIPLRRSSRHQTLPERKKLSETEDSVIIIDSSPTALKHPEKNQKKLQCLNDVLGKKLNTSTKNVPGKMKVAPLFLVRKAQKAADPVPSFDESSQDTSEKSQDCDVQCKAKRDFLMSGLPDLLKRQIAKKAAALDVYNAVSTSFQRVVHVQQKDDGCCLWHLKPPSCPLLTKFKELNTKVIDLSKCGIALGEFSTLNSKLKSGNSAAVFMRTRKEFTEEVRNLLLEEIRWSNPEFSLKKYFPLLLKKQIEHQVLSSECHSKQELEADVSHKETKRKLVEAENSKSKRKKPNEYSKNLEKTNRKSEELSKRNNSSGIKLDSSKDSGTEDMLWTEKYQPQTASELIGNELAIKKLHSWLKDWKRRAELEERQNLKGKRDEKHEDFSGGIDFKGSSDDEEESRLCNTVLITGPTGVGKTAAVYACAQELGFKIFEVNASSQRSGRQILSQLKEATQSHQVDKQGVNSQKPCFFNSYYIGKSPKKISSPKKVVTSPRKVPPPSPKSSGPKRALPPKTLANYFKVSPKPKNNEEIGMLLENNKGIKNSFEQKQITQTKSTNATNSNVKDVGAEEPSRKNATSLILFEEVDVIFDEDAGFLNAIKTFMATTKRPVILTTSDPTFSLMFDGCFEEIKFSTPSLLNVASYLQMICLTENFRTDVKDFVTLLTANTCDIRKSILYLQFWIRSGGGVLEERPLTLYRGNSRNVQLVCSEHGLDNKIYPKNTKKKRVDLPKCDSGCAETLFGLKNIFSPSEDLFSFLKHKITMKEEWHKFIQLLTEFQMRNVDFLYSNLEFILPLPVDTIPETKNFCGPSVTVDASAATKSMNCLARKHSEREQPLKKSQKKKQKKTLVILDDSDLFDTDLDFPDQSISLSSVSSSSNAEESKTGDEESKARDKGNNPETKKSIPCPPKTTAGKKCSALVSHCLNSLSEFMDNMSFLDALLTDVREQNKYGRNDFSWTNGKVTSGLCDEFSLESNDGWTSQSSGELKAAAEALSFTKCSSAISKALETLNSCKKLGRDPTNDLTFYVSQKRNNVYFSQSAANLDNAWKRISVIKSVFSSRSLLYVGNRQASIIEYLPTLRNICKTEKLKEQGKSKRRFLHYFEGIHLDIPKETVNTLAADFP
Method in brief: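 HEK293T cells expressing luciferase-tagged ELG1 were co-treated with 5-fluorouridine and compound or DMSO for 16 hr at 37 °C, 5% CO2. Luciferase activity was then read with ONE-Glo after 30 min at room temperature; suppressed signal indicates blocked ELG1 function.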

[15] = target: Thyrotropin-releasing hormone receptor (Homo sapiens) (UniProt P34981); assay: qHTS for Small Molecule Agonists and Allosteric Enhancers of Human TRH Receptor: Validation Screen for Agonists (AID 493127;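 active = calcium activation more than 3 SD above the typical response in the agonist read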;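 also: intracellular calcium rise by fluo-8 fluorescence before TRH EC20 addition; 0% is about no effect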); conditions: TRH receptor agonist cell assay; at 2 µM; stronger effect = higher value
Sequence of Thyrotropin-releasing hormone receptor (Homo sapiens) (P34981 whole entry, looked up): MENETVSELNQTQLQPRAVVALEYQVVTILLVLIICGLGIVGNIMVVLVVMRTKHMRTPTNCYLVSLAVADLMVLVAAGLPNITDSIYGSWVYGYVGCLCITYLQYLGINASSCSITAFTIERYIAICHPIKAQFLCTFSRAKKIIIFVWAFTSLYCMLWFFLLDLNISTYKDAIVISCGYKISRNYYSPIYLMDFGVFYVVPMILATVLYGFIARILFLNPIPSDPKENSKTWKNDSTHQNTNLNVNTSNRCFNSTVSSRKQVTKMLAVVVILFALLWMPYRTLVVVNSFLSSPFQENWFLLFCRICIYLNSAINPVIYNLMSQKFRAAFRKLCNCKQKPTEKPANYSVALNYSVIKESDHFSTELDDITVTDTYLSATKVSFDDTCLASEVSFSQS
Method in brief: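 TRHR-expressing cells were plated overnight in serum-containing medium, then loaded with fluo-8 calcium dye at room temperature for 30 min–1.5 h. After a 10 s baseline, compound was pin-transferred and calcium fluorescence (ex 480/em 530) read kinetically for agonist response.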

[16] = target: Thioredoxin reductase 1, cytoplasmic (Rattus norvegicus) (UniProt O89049); assay: qHTS Assay for Inhibitors of Mammalian Selenoprotein Thioredoxin Reductase 1 (TrxR1) (AID 488773); conditions: Potency: inhibition;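 also: drop in NADPH fluorescence over an 8 min run after selenite addition; series mostly up to about 57 µM; % is scaled to controls: 0 for no effect and ±100 for the full control effect; nearly all actives have a fitted effect of over 40% in size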
Method in brief: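 Steps: enzyme (90 nM) plus NADPH (400 uM final), 5 min at ~22 deg C; compound added, 15 min; selenite (400 uM final) added; fluorescence followed for 8 min. Concentration-response curves derived from the normalized delta values.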

[17] = target: D(1A) dopamine receptor (Homo sapiens) (UniProt P21728); assay: HTS Assay for Allosteric Agonists of the Human D1 Dopamine Receptor: Primary Screen for Agonists (AID 488981); also: 0% is about no effect
Method in brief: as §1

[18] = target: M-phase phosphoprotein 8 (Homo sapiens) (UniProt Q99549); assay: qHTS Validation Assay for Inhibitors for MPP8 Chromodomain Interactions with Methylated Histone Tails (AID 488949);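 also: AlphaScreen signal from MPP8 chromodomain bound to biotinylated H3K9me3 peptide; top concentration of the series differs between compounds; % is scaled to controls: 0 for no effect and ±100 for the full control effect; nearly all actives have a fitted effect of over 55% in size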
Sequence of M-phase phosphoprotein 8 (Homo sapiens) (Q99549 whole entry, looked up): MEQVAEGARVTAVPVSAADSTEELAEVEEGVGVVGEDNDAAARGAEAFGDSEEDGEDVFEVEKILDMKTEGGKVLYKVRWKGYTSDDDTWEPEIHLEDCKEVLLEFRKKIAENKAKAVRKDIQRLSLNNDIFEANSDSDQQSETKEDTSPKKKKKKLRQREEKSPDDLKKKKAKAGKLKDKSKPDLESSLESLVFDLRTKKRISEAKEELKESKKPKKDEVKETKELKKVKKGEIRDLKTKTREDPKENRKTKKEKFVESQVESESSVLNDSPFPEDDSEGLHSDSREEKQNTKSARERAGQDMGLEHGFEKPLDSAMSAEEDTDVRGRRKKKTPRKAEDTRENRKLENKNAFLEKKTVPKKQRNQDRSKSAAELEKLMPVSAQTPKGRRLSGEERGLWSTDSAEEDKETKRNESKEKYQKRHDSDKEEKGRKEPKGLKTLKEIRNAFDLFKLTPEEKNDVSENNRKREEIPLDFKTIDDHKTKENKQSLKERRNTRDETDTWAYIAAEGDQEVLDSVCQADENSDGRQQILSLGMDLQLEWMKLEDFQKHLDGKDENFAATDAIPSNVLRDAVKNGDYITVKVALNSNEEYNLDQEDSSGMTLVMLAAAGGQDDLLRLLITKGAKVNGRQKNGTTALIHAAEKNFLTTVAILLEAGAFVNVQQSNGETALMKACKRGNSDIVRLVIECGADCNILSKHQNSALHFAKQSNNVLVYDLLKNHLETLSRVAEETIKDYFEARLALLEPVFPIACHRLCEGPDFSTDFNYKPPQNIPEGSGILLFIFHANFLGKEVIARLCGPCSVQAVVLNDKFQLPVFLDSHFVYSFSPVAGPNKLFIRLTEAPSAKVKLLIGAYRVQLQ
Method in brief: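 Disruption of the preformed MPP8–trimethyl-H3K9 peptide complex (both 50 nM, 30 min, RT) is measured after 30 min compound exposure, using AlphaScreen proximity beads; aurintricarboxylic acid titration serves as plate control.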

NC(=O)c1ccccc1
inactive: outcome [1] | Potency [2] | Potency [3] | Potency [4] | outcome [5] | Potency [6] | Potency [7] | outcome [8] | outcome [9] | outcome [10] | Potency [11] | Potency [12] | Potency [13] | Potency [14] | activation [15] 0.25%

CCCc1c(OCCCOc2ccc(OCC(=O)O)cc2)ccc(C(C)=O)c1O
inactive: outcome [1] | Potency [2] | Potency [3] | Potency [4] | outcome [5] | Potency [16] | Potency [7] | outcome [9] | outcome [10] | Potency [17] | Potency [11] | Potency [13] | Potency [14]

CN1CCC2(CCN3CCc4c(oc5ccccc45)C3C2)N(C)C1=O (centres undefined)
inactive: outcome [1] | Potency [2] | Potency [3] | Potency [4] | outcome [5] | Potency [16] | Potency [18] | Potency [7] | outcome [8] | outcome [9] | Potency [17] | Potency [11] | Potency [13] | Potency [14] | activation [15] 0.25%
active: Potency [12] 10 µM

COc1ccccc1N1CCN(CCCCN2C(=O)c3ccccc3C2=O)CC1
active: Potency [12] 10 µM
inactive: outcome [1] | Potency [2] | Potency [4] | outcome [5] | Potency [16] | Potency [6] | Potency [18] | Potency [7] | outcome [9] | outcome [10] | Potency [17] | Potency [11] | Potency [13] | Potency [14] | activation [15] -3.44%

COc1ccc2c(c1)c(CC(=O)O)c(C)n2Cc1ccc(Cl)cc1
inactive: outcome [1] | Potency [2] | outcome [5] | Potency [16] | Potency [6] | Potency [18] | outcome [8] | outcome [9] | outcome [10] | Potency [17] | Potency [11] | Potency [13] | Potency [14] | activation [15] -0.188%
active: Potency [3] 10.4 µM | Potency [7] 0.0067 µM

CSC(N)=NCCC[C@H](N)C(=O)O
inactive: outcome [1] | Potency [2] | Potency [4] | outcome [5] | Potency [16] | Potency [6] | Potency [18] | Potency [7] | outcome [8] | outcome [9] | outcome [10] | Potency [17] | Potency [11] | Potency [12] | Potency [13] | activation [15] 0.75%

C=C(C)C1CC=C(C(=O)O)CC1 (centres undefined)
inactive: outcome [1] | Potency [2] | Potency [3] | Potency [4] | outcome [5] | Potency [16] | Potency [18] | Potency [7] | outcome [8] | outcome [9] | outcome [10] | Potency [17] | Potency [11] | Potency [13] | Potency [14]

OC[C@H]1NC[C@@H](O)[C@@H]1O
inactive: outcome [1] | Potency [2] | Potency [4] | outcome [5] | Potency [16] | Potency [6] | Potency [18] | Potency [7] | outcome [8] | outcome [9] | Potency [17] | Potency [11] | Potency [12] | Potency [13] | Potency [14] | activation [15] 1.19%

Cn1ccnc1
inactive: outcome [1] | Potency [2] | Potency [3] | Potency [4] | outcome [5] | Potency [16] | Potency [18] | Potency [7] | outcome [8] | outcome [9] | outcome [10] | Potency [11] | Potency [12] | Potency [13] | Potency [14] | activation [15] 1.38%

CC(N)(Cc1ccc(O)cc1)C(=O)O (centres undefined)
inactive: outcome [1] | Potency [2] | Potency [3] | Potency [4] | outcome [5] | Potency [6] | Potency [18] | Potency [7] | outcome [8] | outcome [9] | outcome [10] | Potency [11] | Potency [13] | Potency [14]

CC(N)=O
inactive: outcome [1] | Potency [2] | Potency [3] | Potency [4] | outcome [5] | Potency [16] | Potency [18] | Potency [7] | outcome [8] | outcome [9] | outcome [10] | Potency [17] | Potency [11] | Potency [12] | Potency [13] | Potency [14]

CC(=O)C(C)=O
inactive: outcome [1] | Potency [2] | Potency [3] | Potency [4] | outcome [5] | Potency [6] | Potency [18] | outcome [8] | outcome [9] | outcome [10] | Potency [17] | Potency [11] | Potency [12] | Potency [13]

c1ccc2c(c1)CC(N1CCN(c3cccc4c3OCCO4)CC1)C2
active: Potency [7] 0.006 µM
inactive: outcome [1] | Potency [2] | Potency [4] | outcome [5] | Potency [16] | Potency [6] | Potency [18] | outcome [9] | outcome [10] | Potency [17] | Potency [11] | Potency [12] | Potency [13] | Potency [14] | activation [15] -3.75%

O=c1oc(Cl)c(Cl)c2ccccc12
inactive: outcome [1] | Potency [2] | Potency [3] | Potency [4] | outcome [5] | Potency [6] | outcome [9] | outcome [10] | Potency [17] | Potency [11] | Potency [12] | Potency [13] | activation [15] -4.69%

C#CC(N)CCC(=O)O (centres undefined)
inactive: outcome [1] | Potency [2] | Potency [4] | outcome [5] | Potency [16] | Potency [6] | Potency [18] | Potency [7] | outcome [8] | outcome [9] | outcome [10] | Potency [17] | Potency [11] | Potency [12] | Potency [14] | activation [15] 0.625%

CCCC[C@@]1(C2CCCC2)Cc2cc(OCC(=O)O)c(Cl)c(Cl)c2C1=O
inactive: outcome [1] | Potency [2] | Potency [3] | Potency [16] | Potency [6] | Potency [18] | Potency [7] | outcome [8] | outcome [9] | outcome [10] | Potency [17] | Potency [11] | Potency [12] | Potency [13] | Potency [14] | activation [15] 1.19%
